In PubChem BioAssay (NCATS):
Results filed as inconclusive are left out. Entries that show only a call come without a potency. Activity calls are given as the source filed them. Unless noted, the call rests on the fitted dose curve; in most records, active means well fitted curve in the direction sought with a large enough effect; inconclusive means small, poorly fitted or top-dose-only effect, or another doubt; inactive means no such curve, though single readings can be large; an effect the other way counts as inactive or inconclusive.

Legend:
[1] = molecular target: ATPase family AAA domain-containing protein 5 (Homo sapiens) (UniProt Q96QE3); test: Validation screen for small molecules that inhibit ELG1-dependent DNA repair in human embryonic kidney (HEK293T) cells expressing luciferase-tagged ELG1 (AID 493107); further: nearly all actives have a fitted effect of over 70% in size; further: potency means the concentration at half of the fitted maximal effect
Chain of ATPase family AAA domain-containing protein 5 (Homo sapiens) (Q96QE3 whole entry, looked up, the tested form may be a part): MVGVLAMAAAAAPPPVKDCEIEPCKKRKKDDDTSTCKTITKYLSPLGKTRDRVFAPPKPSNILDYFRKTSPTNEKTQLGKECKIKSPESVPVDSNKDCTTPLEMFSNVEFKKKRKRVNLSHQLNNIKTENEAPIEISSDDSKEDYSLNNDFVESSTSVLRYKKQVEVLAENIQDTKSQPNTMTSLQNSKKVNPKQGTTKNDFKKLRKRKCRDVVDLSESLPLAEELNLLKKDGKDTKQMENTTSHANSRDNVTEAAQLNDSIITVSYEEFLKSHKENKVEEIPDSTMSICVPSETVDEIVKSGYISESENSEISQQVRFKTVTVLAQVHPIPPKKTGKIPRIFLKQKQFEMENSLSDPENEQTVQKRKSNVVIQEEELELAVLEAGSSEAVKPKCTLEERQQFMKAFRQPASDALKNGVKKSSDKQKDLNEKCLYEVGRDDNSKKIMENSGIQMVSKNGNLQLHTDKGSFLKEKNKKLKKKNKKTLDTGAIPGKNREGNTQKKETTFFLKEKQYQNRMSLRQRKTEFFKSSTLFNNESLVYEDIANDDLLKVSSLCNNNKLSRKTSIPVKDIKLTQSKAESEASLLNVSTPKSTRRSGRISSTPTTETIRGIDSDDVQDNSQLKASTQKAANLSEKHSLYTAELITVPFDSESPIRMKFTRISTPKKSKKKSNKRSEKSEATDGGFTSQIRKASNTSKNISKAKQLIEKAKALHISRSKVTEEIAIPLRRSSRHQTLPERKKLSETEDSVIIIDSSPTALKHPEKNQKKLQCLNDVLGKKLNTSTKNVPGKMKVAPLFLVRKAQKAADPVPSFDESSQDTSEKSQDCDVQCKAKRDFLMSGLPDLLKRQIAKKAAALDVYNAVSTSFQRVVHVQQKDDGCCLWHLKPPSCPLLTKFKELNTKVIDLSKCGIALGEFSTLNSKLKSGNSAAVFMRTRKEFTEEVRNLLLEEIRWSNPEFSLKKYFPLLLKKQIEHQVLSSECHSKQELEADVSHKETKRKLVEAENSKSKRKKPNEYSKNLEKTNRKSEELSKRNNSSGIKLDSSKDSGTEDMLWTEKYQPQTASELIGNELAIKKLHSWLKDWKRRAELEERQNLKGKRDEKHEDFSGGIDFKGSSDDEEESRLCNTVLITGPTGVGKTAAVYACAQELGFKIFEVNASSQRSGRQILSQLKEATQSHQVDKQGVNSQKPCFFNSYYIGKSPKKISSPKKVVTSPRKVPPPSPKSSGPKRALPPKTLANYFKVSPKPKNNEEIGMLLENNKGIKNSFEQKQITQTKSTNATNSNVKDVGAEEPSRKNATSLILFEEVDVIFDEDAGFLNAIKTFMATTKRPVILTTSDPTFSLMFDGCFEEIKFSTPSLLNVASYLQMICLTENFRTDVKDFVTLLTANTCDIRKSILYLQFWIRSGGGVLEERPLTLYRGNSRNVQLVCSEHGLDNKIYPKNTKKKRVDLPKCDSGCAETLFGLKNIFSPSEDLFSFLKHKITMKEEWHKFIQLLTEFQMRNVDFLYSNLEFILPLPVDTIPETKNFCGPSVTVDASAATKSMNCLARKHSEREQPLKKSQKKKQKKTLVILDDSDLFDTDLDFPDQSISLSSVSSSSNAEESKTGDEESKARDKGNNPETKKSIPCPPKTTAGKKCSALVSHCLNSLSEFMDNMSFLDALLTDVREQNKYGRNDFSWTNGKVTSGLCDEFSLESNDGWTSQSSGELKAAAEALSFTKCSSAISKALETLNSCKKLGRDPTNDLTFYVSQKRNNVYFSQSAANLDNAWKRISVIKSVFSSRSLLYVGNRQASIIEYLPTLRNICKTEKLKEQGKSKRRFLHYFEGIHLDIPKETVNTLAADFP
Procedure, shortened: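 Compounds reducing 5-fluorouridine-driven ELG1-luciferase signal in HEK293T cells were scored; exposure lasted 16 hr at 37 °C with luminescence detected via ONE-Glo.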

[2] = qHTS for Inhibitors of Cell Surface uPA Generation: Validation Assay (AID 493164);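 further: RAW 264.7 macrophage cells exposed to compound for 18 h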
Procedure, shortened: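 Compounds are titrated over seven points (2.45 nM–38.3 uM final) onto pre-plated RAW 264.7 cells and incubated for 18 h. Retained intracellular ATP, measured with ATP-Lite, indicates blocked lethal factor entry.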

[3] = molecular target: Galactokinase (Homo sapiens) (UniProt P51570); test: qHTS Validation Assay for Inhibitors of Human Galactokinase (GALK) (AID 493189)
Chain of Galactokinase (Homo sapiens) (P51570 whole entry, looked up): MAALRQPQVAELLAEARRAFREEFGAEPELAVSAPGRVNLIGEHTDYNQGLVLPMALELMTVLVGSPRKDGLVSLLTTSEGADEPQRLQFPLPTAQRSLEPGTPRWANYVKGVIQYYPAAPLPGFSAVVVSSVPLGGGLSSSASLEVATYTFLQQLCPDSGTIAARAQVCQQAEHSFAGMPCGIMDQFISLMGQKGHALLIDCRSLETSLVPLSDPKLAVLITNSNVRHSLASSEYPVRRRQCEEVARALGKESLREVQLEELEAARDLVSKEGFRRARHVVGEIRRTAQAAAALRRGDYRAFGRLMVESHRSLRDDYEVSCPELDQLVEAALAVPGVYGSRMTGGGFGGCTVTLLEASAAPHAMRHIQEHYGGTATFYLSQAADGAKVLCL
Procedure, shortened: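 Enzyme activity is inferred from ATP consumption: human GALK phosphorylates galactose (100 uM) using 35 uM ATP for 1 h at room temperature, and luciferase-based Kinase-Glo Plus reports unconsumed ATP.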

[4] = Validation screen for small molecules that induce DNA re-replication in SW480 colon adenocarcinoma cells (AID 504364)
Procedure, shortened: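 Hoechst-stained SW480 nuclei, imaged at 405 nm excitation after 48 hr compound exposure, were counted for elevated DNA content as the re-replication signal.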

[5] = molecular target: Peptidyl-prolyl cis-trans isomerase NIMA-interacting 1 (Homo sapiens) (UniProt Q13526); test: qHTS Validation Assay to Find Inhibitors of Pin1 (AID 504536; active means well fitted inhibition curve with a large enough effect in the polarisation, with a control signal flat, not every such curve was filed as active; the % refers to the polarisation)
Chain of Peptidyl-prolyl cis-trans isomerase NIMA-interacting 1 (Homo sapiens) (Q13526 whole entry, looked up): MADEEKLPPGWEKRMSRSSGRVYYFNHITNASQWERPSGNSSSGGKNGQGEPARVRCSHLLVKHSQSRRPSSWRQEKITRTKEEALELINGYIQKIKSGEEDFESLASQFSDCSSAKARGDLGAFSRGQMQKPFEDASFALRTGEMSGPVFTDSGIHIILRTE
Procedure, shortened: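 Fluorescence polarization competition: compounds (titration) displace HiFluor-488-labeled Pin1-1b peptide from Pin1 (0.3 uM final) in pH 7.5 HEPES buffer with DTT, 10 min at room temperature; %Activity normalized to no-enzyme wells, curves fitted.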

[6] = molecular target: Phosphoglycerate kinase, glycosomal (Trypanosoma brucei brucei) (UniProt P07378); test: qHTS Validation Assay to Find Inhibitors of Phosphoglycerate Kinase (AID 504547)
Chain of Phosphoglycerate kinase, glycosomal (Trypanosoma brucei brucei) (P07378 whole entry, looked up): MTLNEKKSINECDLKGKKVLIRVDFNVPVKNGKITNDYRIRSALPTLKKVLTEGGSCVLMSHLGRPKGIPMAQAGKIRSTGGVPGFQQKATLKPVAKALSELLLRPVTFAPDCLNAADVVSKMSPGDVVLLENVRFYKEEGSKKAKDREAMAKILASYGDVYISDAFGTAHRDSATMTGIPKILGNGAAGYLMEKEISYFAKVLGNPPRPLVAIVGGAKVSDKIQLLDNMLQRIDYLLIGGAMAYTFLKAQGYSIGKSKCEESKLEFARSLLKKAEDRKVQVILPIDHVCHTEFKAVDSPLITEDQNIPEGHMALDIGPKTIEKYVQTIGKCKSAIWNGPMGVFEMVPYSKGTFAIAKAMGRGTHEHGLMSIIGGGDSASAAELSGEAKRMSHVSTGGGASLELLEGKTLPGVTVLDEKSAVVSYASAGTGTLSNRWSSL
Procedure, shortened: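 Luminescence end-point (Kinase-Glo Plus, 10 min) after a 60 min room-temperature coupled reaction. GAPDH at 100nM final supplies 1,3-BPG to PGK. Buffer: 100mM TEA pH 7.6, 5mM MgCl2, 0.01% Tween-20. Wells lacking PGK served as controls.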

[7] = molecular target: phosphoglycerate mutase (Leishmania major) (UniProt Q4Q090); test: qHTS Validation Assay to Find Inhibitors of Phosphoglycerate Mutase (AID 504548); further: series mostly up to about 58 µM
Chain of phosphoglycerate mutase (Leishmania major) (Q4Q090 1-553): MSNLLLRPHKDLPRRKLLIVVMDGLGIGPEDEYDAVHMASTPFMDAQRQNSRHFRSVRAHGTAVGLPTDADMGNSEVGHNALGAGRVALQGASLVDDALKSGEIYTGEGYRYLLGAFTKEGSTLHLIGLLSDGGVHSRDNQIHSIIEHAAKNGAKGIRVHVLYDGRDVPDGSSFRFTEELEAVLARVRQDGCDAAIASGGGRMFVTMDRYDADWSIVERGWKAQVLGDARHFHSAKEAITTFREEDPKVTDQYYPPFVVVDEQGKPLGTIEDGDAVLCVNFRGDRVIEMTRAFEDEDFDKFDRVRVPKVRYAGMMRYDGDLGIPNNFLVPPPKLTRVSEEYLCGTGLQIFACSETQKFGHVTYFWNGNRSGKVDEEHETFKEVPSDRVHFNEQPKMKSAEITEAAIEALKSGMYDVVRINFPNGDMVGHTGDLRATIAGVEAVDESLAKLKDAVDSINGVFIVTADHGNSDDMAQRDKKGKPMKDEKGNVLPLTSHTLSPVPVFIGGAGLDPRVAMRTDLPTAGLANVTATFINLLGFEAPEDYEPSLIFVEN
Procedure, shortened: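 Lm PGAM at 1.25 nM final with substrate in 100 mM TEA pH 7.6, 5 mM MgCl2, 0.01% Tween-20; 45 min at room temperature. Kinase-GloPlus added, 10 min, end-point luminescence read.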

[8] = molecular target: Ubiquitin carboxyl-terminal hydrolase 1 (Homo sapiens) (UniProt O94782); test: Inhibitors of USP1/UAF1: Pilot qHTS (AID 504865);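 further: rhodamine fluorescence freed from ubiquitin-rhodamine substrate followed over time; top concentration of the series differs between compounds; nearly all actives have a fitted effect of over 35% in size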
Chain of Ubiquitin carboxyl-terminal hydrolase 1 (Homo sapiens) (O94782 whole entry, looked up): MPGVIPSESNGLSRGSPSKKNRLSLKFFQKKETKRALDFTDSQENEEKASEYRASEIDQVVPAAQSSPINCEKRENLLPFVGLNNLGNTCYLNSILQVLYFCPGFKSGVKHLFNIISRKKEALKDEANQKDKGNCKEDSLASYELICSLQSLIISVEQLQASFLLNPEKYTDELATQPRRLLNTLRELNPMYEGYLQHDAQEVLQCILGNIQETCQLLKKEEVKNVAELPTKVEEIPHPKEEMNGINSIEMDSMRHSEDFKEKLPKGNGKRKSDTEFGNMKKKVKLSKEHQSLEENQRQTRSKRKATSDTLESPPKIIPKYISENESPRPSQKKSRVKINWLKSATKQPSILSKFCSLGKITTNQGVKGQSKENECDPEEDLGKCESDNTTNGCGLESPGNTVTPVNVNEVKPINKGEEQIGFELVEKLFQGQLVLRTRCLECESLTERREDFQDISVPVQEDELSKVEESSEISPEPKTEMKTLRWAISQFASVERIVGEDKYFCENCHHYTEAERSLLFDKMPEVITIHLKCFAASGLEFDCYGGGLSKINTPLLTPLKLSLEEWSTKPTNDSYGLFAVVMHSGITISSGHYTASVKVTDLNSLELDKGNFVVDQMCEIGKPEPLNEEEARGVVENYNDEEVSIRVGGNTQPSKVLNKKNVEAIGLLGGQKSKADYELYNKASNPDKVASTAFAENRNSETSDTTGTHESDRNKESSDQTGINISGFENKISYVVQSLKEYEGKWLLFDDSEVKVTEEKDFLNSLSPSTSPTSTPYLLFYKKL
Procedure, shortened: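 Enzyme-free wells gave the negative control, while test wells held 1nM USP1/UAF1 preincubated with compound for 15 min at room temperature. Ub-Rho at 150nM final started the reaction, and fluorescence at 480/540 nm was recorded kinetically.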

[9] = qHTS for Inhibitors of ATXN expression: Validation of Cytotoxic Assay (AID 588349)
Procedure, shortened: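 Toxicity of test compounds toward HEK293 cells is scored from cellular ATP content measured by CellTiter Glo. Cells receive titrated doses and incubate 72 hr at 37 degrees C beforehand.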

[10] = qHTS for Inhibitors of ATXN expression: Validation (AID 588378); further: series mostly up to about 57 µM; nearly all actives have a fitted effect of over 75% in size
Procedure, shortened: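 After a 2 h attachment and 24 h compound incubation, HEK293-ATXN2-FFLuc wells are read for fluorescence at 405 nm excitation/525 nm emission as a viability measure, then for Bright-Glo luminescence reflecting ATXN2 expression.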

[11] = molecular target: DNA dC->dU-editing enzyme APOBEC-3G (Homo sapiens) (UniProt Q9HC16); test: qHTS for inhibitors of Vif-A3G interactions: Validation (AID 588379)
Chain of DNA dC->dU-editing enzyme APOBEC-3G (Homo sapiens) (Q9HC16 whole entry, looked up): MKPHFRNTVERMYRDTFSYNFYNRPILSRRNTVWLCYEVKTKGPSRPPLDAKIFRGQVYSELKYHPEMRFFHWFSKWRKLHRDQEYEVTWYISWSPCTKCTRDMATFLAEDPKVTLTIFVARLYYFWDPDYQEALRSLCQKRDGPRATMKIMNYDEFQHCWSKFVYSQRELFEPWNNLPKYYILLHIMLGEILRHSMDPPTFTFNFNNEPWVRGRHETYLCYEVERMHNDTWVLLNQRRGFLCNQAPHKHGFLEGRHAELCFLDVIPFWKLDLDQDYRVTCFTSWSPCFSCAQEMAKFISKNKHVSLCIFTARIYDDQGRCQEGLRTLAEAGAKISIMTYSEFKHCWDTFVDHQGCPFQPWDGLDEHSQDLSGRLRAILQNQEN
Procedure, shortened: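 Yellow fluorescence (Ex 488, Em 500-530) of Vif-coexpressing HeLa A3G-eYFP cells, scanned by Acumen cytometer, reports blocked A3G degradation. Cells plated at 700/well overnight at 37 deg C before compound addition, then a further overnight compound incubation at 37 deg C.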

[12] = molecular target: Thyrotropin-releasing hormone receptor (Homo sapiens) (UniProt P34981); test: qHTS for Small Molecule Agonists and Allosteric Enhancers of Human TRH Receptor: Validation Screen for Agonists (AID 493127;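 active means calcium activation more than 3 SD above the typical response in the agonist read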;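 further: intracellular calcium rise by fluo-8 fluorescence before TRH EC20 addition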); settings: TRH receptor agonist cell assay; at 2 µM; stronger effect = higher value
Chain of Thyrotropin-releasing hormone receptor (Homo sapiens) (P34981 whole entry, looked up): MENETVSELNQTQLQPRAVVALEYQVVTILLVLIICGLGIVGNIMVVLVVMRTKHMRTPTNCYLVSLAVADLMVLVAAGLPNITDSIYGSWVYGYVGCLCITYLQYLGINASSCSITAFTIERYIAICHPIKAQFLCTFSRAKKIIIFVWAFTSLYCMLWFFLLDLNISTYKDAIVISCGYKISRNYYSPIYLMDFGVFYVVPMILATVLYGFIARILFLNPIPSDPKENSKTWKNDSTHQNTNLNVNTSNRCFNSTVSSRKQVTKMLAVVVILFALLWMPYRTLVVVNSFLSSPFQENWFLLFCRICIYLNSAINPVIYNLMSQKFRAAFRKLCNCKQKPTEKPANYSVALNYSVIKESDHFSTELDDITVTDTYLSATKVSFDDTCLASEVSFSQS
Procedure, shortened: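 Kinetic fluorescence assay of agonist-induced calcium release: overnight-plated TRHR cells, room-temperature fluo-8 loading, baseline then compound addition with per-second reads.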

[13] = Nrf2 qHTS screen for inhibitors: Validation (AID 493153; active means well fitted inhibition curve with a large enough effect in the main read-out, with a control signal flat, not every such curve was filed as active); settings: Potency: luciferase luminescence; viability change: measured here: cytotoxicity max response
Procedure, shortened: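 In this counterscreened reporter format, each well gives two signals: CellTiter-Fluor fluorescence for cytotoxicity and ARE-luciferase luminescence for Nrf2 function. A549 ARE_Fluc cells in 5% FBS OPTI-MEM were exposed to compound titrations for 18-24 h.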

[14] = molecular target: Estrogen receptor (Homo sapiens) (UniProt P03372); test: qHTS assay for small molecule antagonists of estrogen receptor alpha signaling (AID 588513; active means well fitted curve in the direction sought with a large enough effect in the signal ratio, with a control signal flat, not every such curve was filed as active; the % refers to the signal ratio)
Procedure, shortened: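 Antagonist-mode qHTS in ER-alpha-UAS-bla HEK 293 cells: compound titration, 0.5nM estradiol for 18 h, CCF4 fluorescence, Hill-derived IC50.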

[15] = molecular target: Estrogen receptor (Homo sapiens) (UniProt P03372); test: qHTS assay for small molecule agonists of estrogen receptor alpha signaling (AID 588514; calls by dose curve; further: nearly all actives have a fitted effect of over 70% in size)
Procedure, shortened: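 Fluorescence from CCF4 cleavage reports ER-alpha-driven beta-lactamase expression in HEK 293 cells treated 18 hrs at 37 C. Data normalized to 17-beta-estradiol (20 nM) and DMSO, fitted to Hill equation.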

[16] = molecular target: Bile acid receptor (Homo sapiens) (UniProt Q96RI1); test: qHTS assay for small molecule antagonists of farnesoid X receptor signaling (AID 588526; calls by dose curve)
Procedure, shortened: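 Beta-lactamase reporter antagonist mode: HEK293T FXR-UAS-bla cells, titrated compound, CDCA stimulation, 16 h 37 C, CCF4 dye 2 h RT. Data normalized to CDCA 50 uM and DMSO; Hill-fit IC50.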

[17] = molecular target: Glucocorticoid receptor (Homo sapiens) (UniProt P04150); test: qHTS assay for small molecule agonists of glucocorticoid receptor signaling (AID 588532; active means well fitted curve in the direction sought with a large enough effect in the signal ratio, with a control signal flat; the % refers to the signal ratio); settings: HeLa MMTV-bla, beta-lactamase ratio, agonist, 18 h; activation: stronger effect = higher value, percent of dexamethasone control, DMSO zero
Procedure, shortened: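 Agonist-mode qHTS: GRE-driven beta-lactamase in HeLa cells exposed 18 h to titrated compounds (up to 92 uM), then CCF4 ratio read after 2 h at RT; Hill-fitted EC50, efficacy relative to 0.1 uM dexamethasone.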

SMILES | Potency [1] | outcome [2] | outcome [3] | outcome [4] | outcome [5] | outcome [6] | outcome [7] | Potency [8] | Potency [9] | Potency [10] | outcome [11] | activation [12] | Potency [13] | viability change [13] [%] | outcome [14] | Potency [15] | outcome [16] | activation [17]
COc1ccc([C@@H]2Sc3ccccc3N(CCN(C)C)C(=O)[C@@H]2OC(C)=O)cc1 | inactive | inactive | inactive | inactive | inactive | inactive | inactive | inactive | inactive | inactive | inactive | – | – | – | – | – | – | –
CCC(=O)c1ccc2c(c1)N(CCCN(C)C)c1ccccc1S2 | – | inactive | inactive | inactive | inactive | inactive | inactive | inactive | – | – | – | 1.56% (inactive) | inactive | -14.9 | – | – | – | –
CNCCC(Oc1ccccc1OC)c1ccccc1 (stereo not given) | – | inactive | inactive | inactive | inactive | inactive | inactive | inactive | inactive | – | – | 2.38% (inactive) | inactive | 4.36 | – | – | – | –
COc1ccc(CCN(C)CCCC(C#N)(c2cc(OC)c(OC)c(OC)c2)C(C)C)cc1OC (stereo not given) | – | inactive | inactive | inactive | inactive | inactive | inactive | inactive | – | – | – | 3% (inactive) | inactive | -13.6 | – | – | – | –
NC(=O)c1cn(Cc2c(F)cccc2F)nn1 | inactive | inactive | – | – | inactive | inactive | – | inactive | inactive | inactive | – | – | inactive | -8.96 | – | – | – | –
C[N+](C)(C)CCCCCCCCCC[N+](C)(C)C | inactive | inactive | inactive | inactive | inactive | inactive | – | inactive | inactive | inactive | – | – | inactive | -2.44 | – | – | – | –
Cc1ccc(/C(=C\CN2CCCC2)c2ccccn2)cc1 | inactive | inactive | inactive | inactive | inactive | inactive | inactive | inactive | inactive | inactive | – | – | inactive | 2.7 | – | – | – | –
CNCCCN1c2ccccc2CCc2ccccc21 | inactive | inactive | inactive | inactive | inactive | inactive | inactive | inactive | – | – | – | – | inactive | -3.92 | – | – | – | –
COc1ccc2c(c1OC)C(=O)O[C@@H]2[C@H]1c2c(cc3c(c2OC)OCO3)CCN1C | inactive | inactive | – | – | inactive | inactive | inactive | inactive | – | inactive | inactive | – | – | – | – | – | – | –
CNC1(C)C2CCC(C2)C1(C)C (stereo not given) | – | inactive | inactive | inactive | inactive | inactive | inactive | inactive | inactive | inactive | – | 0.375% (inactive) | inactive | 3.39 | – | – | – | –
CCNC(=O)N1CCN(CCCC(c2ccc(F)cc2)c2ccc(F)cc2)CC1 | – | inactive | inactive | inactive | inactive | inactive | inactive | inactive | – | – | – | 6.5% (inactive) | inactive | -3.28 | – | – | – | –
O=C(O)CN(CCOCCOCCN(CC(=O)O)CC(=O)O)CC(=O)O | inactive | inactive | inactive | inactive | inactive | inactive | inactive | inactive | inactive | inactive | – | – | inactive | 3.82 | – | – | – | –
CN=C(NC#N)NCCSCc1nc[nH]c1C | inactive | inactive | inactive | inactive | inactive | inactive | inactive | inactive | inactive | inactive | inactive | 1.12% (inactive) | – | – | inactive | inactive | inactive | –
CC(=O)[C@@]1(O)CC[C@H]2[C@@H]3CCC4=CC(=O)CC[C@]4(C)[C@H]3CC[C@@]21C | inactive | inactive | – | – | inactive | inactive | – | inactive | inactive | inactive | – | – | – | – | – | – | – | 1.8% (inactive)
CN(C)CC[C@@H](c1ccc(Br)cc1)c1ccccn1 | inactive | inactive | inactive | inactive | inactive | inactive | inactive | inactive | inactive | inactive | – | – | inactive | 1.19 | – | – | – | –
Cc1cccc(C)c1NC(=O)C(C)N (stereo not given) | inactive | inactive | – | – | inactive | inactive | inactive | inactive | inactive | inactive | – | – | inactive | 3.48 | – | – | – | –
CC(C)NCC(O)c1cc(O)cc(O)c1 (stereo not given) | inactive | inactive | inactive | inactive | inactive | inactive | – | inactive | inactive | inactive | – | – | inactive | 7.12 | – | – | – | –
Cc1nc2ccccn2c(=O)c1CCN1CCC(C(=O)c2ccc(F)cc2)CC1 | – | inactive | inactive | inactive | inactive | inactive | inactive | inactive | inactive | inactive | – | 1.44% (inactive) | inactive | -13.1 | – | – | – | –
CN(C)[C@@H]1C(=O)C(C(N)=O)=C(O)[C@@]2(O)C(=O)C3=C(O)c4c(O)ccc(Cl)c4[C@@H](O)[C@H]3C[C@@H]12 | inactive | inactive | – | – | – | inactive | inactive | inactive | inactive | inactive | – | – | inactive | 4.27 | – | – | – | –
Cc1ccc(Cl)c(Nc2ccccc2C(=O)O)c1Cl | inactive | inactive | inactive | inactive | – | inactive | – | inactive | inactive | inactive | – | 0% (inactive) | – | – | – | – | – | –
Brc1c(NC2=NCCN2)ccc2nccnc12 | inactive | inactive | inactive | inactive | inactive | inactive | inactive | inactive | inactive | inactive | inactive | – | inactive | -1.27 | – | – | – | –
O=C1NCN(c2ccccc2)C12CCN(CCCC(c1ccc(F)cc1)c1ccc(F)cc1)CC2 | 25.9 µM (active) | inactive | inactive | inactive | inactive | inactive | inactive | – | inactive | inactive | – | 0.75% (inactive) | – | – | – | – | – | –
